According to PubChem BioAssay AID1698 (The Scripps Research Institute Molecular Screening Center, 2009):
The other results are listed elsewhere or left out. Calls of active or inactive are those of the source.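 How the source made its calls: active means activation above the solvent-only control wells' mean plus 3 SD (cut at about 11% in these data); inactive means the rest.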

Target: Neuropeptide Y receptor type 2 (Homo sapiens) (UniProt P49146)
Assay: human Y2 receptor agonism – cell-based, fluorescence, counter-screen for NPY-Y1 potentiator project (AID 1698);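 further: 0% = DMSO with isoproterenol and 100% = 40 nM NPY maximal response; agonism lowers cAMP so well fluorescence drops in active wells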
Conditions: HEK293 Y2-CNGC, membrane potential fluorescence, agonist mode; at 3.6 µM; active compounds read high

Sequence of Neuropeptide Y receptor type 2 (Homo sapiens) (P49146 whole entry, looked up): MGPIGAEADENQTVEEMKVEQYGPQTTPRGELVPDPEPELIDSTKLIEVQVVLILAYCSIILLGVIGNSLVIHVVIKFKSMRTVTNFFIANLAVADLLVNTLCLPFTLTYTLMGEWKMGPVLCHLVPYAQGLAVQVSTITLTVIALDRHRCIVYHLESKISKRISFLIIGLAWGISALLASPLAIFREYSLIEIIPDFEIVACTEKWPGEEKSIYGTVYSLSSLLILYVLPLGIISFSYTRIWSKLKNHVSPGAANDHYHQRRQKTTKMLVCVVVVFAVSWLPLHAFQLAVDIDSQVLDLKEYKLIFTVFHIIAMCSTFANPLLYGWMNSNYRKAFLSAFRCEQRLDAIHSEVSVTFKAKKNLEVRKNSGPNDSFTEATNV

| SMILES | activation |
| --- | --- |
| CSC1=NP(=S)(SC)N(C)c2nc3n(c21)CCC3 (configuration not stated) | 5.24% (inactive) |
| Cc1nn(Cc2ccccc2Cl)c(Cl)c1C(=O)OC(C(=O)NC(N)=O)C(C)C (configuration not stated) | 31.5% (active) |
